Results on 39 molecules are retold here after PubChem BioAssay.

Active and inactive are the calls of the source.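 Rule for the calls: active = primary screen hit whose calcium fluorescence ratio, in both repeats, exceeds the weak agonist control mean by 3 SD; inactive = the rest.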

This assay concerns TRPC4 beta (transient receptor potential cation channel C4), mouse. Briefly: positive allosteric modulators of mouse TRPC4, confirmation, cell-based, Fluo-4, HEK293 TRPC4beta/mu-opioid (AID 2555). The settings on record: DAMGO EC20, Fluo-4 calcium flux, at 10 µM; active compounds read high. (Calcium flux is commonly read through the fluorescence of an indicator in the cells.)
With `COc1cc(/C=C2\C(=N)N3N=C(S(C)(=O)=O)SC3=NC2=O)ccc1OC(=O)c1cccs1`, the outcome was inactive.

`c1ccc(CN2CCN(c3nc4ccccc4s3)CC2)cc1`: the potentiation is 9% (active).

Turning to `COc1ccccc1N(C(=O)c1snc(C(N)=O)c1N)C(C(=O)NCc1ccccc1)c1ccc(O)cc1` (centres undefined), the result was inactive.

Turning to `Cc1ccc(SC(CC(=O)c2ccc(C(C)(C)C)cc2)C(=O)O)cc1` (centres undefined), the result was inactive.

Consider `COc1ccc(C2CC(=O)c3cnc(N4CCN(Cc5ccccc5)CC4)nc3C2)cc1` (centres undefined), for which the result was inactive.

Turning to `CC(=O)Nc1ccc(S(=O)(=O)N2CCN(CCCOc3cc(C)ccc3C)CC2)cc1`, the potentiation was 24% (active).

As to `COc1cc(/C=C/C(=O)OCC(=O)Nc2c(C)n(C)n(-c3ccccc3)c2=O)ccc1OCC#N`, the result was inactive.

For the molecule `Cc1cc2oc(C(=O)N(Cc3ccco3)C3CCS(=O)(=O)C3)cc(=O)c2cc1Cl` (centres undefined), the potentiation was 66% (active).

As to `CCOCCCn1cnc2c(c1=O)c1nc3ccccc3nc1n2-c1ccc(C)cc1`, the outcome was inactive.

Turning to `O=C(c1ccccc1F)N1CCN(c2ccc([N+](=O)[O-])cc2-n2cccc2)CC1`, the potentiation was 20% (active).

With `CN(CC(=O)Nc1ccc(F)cc1)C(=O)COC(=O)c1ccccc1`, the potentiation was 25% (active).

Consider `O=C(NC1CC1)c1ccc2c(c1)N(Cc1ccc(Cl)cc1)CCS2`, for which the outcome was inactive.

In the case of `O=C(Nc1ccc2c(c1)OCO2)c1cnn2cccnc12`, the potentiation was 38% (active).

Consider `CCc1nc2ccccc2n1Cc1ccccc1F`, for which the outcome was inactive.

Consider `CN(Cc1ccco1)C(=O)Cn1ncc2c([nH]c3ccccc32)c1=O`, for which the potentiation is 10% (active).

Regarding `CN1CCN(NC(=O)Nc2cc(Cl)cc(Cl)c2)CC1`, the potentiation is 29% (active).

For the molecule `Cc1ccc2nc(C(=O)N3CCc4c([nH]c5ccccc45)C3c3ccccn3)cn2c1` (centres undefined), the result was inactive.

On to `Clc1ccc(N=C2SCC3CCCCN23)cc1` (centres undefined), for which the potentiation was 10% (active).

Consider `O=S(=O)(c1ccc(Oc2ccc(Br)cc2)cc1)N1CCOCC1`, for which the result was inactive.

Turning to `O=S(=O)(Nc1ccc(S(=O)(=O)Nc2cccc3ccccc23)cc1)c1ccccc1`, the outcome was inactive.

As for `COc1ccc(N(C(=O)c2snc(C(N)=O)c2N)C(C(=O)NC2CCCCC2)c2ccc(C)o2)c(OC)c1` (centres undefined), the outcome was inactive.

Regarding `Cc1ccc(S(=O)(=O)Nc2ccc(N=Nc3ccc(O)cc3)cc2)cc1`, the outcome was inactive.

For `O=C(c1ccccc1)c1coc2ccc(O)c(CN3CCOCC3)c12`, the result was inactive.

Regarding `CCOc1ccc(N=CNc2ccc(OCC)cc2)cc1`, the outcome was inactive.

In the case of `COCCSc1ccccc1C(=O)N1CCC(Cc2ccccc2)CC1`, the outcome was inactive.

With `O=C(c1ccccc1F)N1CCN(c2ccc([N+](=O)[O-])c3cccnc23)CC1`, the potentiation is 18% (active).

Regarding `Cc1ccc(NS(=O)(=O)c2cc(C(=O)N3CCc4ccccc4C3)ccc2Cl)cc1`, the result was inactive.

With `CCn1cc(CN2CCC(n3nccc3NC(=O)CCOc3ccccc3)CC2)c(C)n1`, the outcome was inactive.

`CCN1CCN(c2ccc(S(=O)(=O)N3CCCCC3)cc2NC(=O)COc2cc(C)ccc2Cl)CC1`: the potentiation is 16% (active).

Regarding `CN(C)CCCCOc1cccc(Br)c1`, the outcome was inactive.

In the case of `CC(C)c1ccc(C(C)NCCS(=O)(=O)c2ccc(Br)cc2)cc1` (centres undefined), the outcome was inactive.

For `COc1cc2c(C(=O)N3CCN(C)CC3)c(CSc3ccccc3)n(C)c2cc1Br`, the potentiation was 25% (active).

`Cc1c(N2C(=O)/C(=C/c3ccccc3)SC2=S)c(=O)n(-c2ccccc2)n1C`: the outcome was inactive.

With `Cc1n[nH]c(C)c1Cc1c(F)cccc1Cl`, the result was inactive.

On to `O=C(Nc1ccc([N+](=O)[O-])cn1)C1CCCCC1`, for which the outcome was inactive.

On to `O=c1[nH][nH]c(-c2ccccc2)c1C=Nc1ccc(F)cc1F`, for which the potentiation is 119% (active).

As to `COc1ccccc1C1/C(=C(\O)c2ccc3c(c2)OCCO3)C(=O)C(=O)N1Cc1cccnc1` (centres undefined), the outcome was inactive.

In the case of `CCN(CC)CCSc1nnc2c3ccccc3n(Cc3ccccc3)c2n1`, the result was inactive.

Turning to `CCCn1c(SCC(=O)N2c3ccccc3Sc3ccccc32)nc2c1c(=O)n(C)c(=O)n2C`, the potentiation was 18% (active).
